Measured values reported in the supplement of paper PMC10127200.
Where a name gives a salt, the structure may show the parent alone.

Key:
Assay in all cases: Euclidean distance of Cell Painting phenotypic profile (signed KS, 77 features) to DMSO centroid (dimensionless distance); 5 or 10 uM (library dependent); higher = stronger phenotypic change vs DMSO (phenoactivity)
Settings in all cases: 48 h
[1] = system: 786-O
Outline: (§1)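 Five cancer lines, together with a healthy fibroblast line, received library compounds for 48 h at a library-dependent 10 or 5 uM and 0.1% DMSO final. Harmony then derived 77 features from confocal 20X images (9 fields/well) of the stained cells, scoring each as a signed Kolmogorov-Smirnov statistic against same-plate vehicle wells. After plate-position correction, correlation weighting and replicate averaging at the top dose, phenoactivity was taken as each profile's Euclidean distance to the median vehicle profile.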

[2] = system: A549
Outline: as §1

[3] = system: DU145
Outline: as §1

[4] = system: FB
Outline: as §1

[5] = system: HEPG2
Outline: as §1

[6] = system: OVCAR4
Outline: as §1

Compound `C[C@]1(Cn2ccnn2)[C@H](C(=O)O)N2C(=O)C[C@H]2S1(=O)=O` [Tazobactam] has an Euclidean distance [1] of 0.708, an Euclidean distance [2] of 0.639 and an Euclidean distance [3] of 0.78. The Euclidean distance [4] was 0.984, the Euclidean distance [5] was 0.41 and the Euclidean distance [6] was 0.673.
In the case of `CN[C@H](CC(C)C)C(=O)N[C@H]1C(=O)N[C@@H](CC(N)=O)C(=O)N[C@H]2C(=O)N[C@H]3C(=O)N[C@H](C(=O)N[C@H](C(=O)O)c4cc(O)cc(O)c4-c4cc3ccc4O)[C@H](O)c3ccc(c(Cl)c3)Oc3cc2cc(c3O[C@@H]2O[C@H](CO)[C@@H](O)[C@H](O)[C@H]2O[C@H]2C[C@](C)(N)[C@H](O)[C@H](C)O2)Oc2ccc(cc2Cl)[C@H]1O` [Vancomycin HCl], the Euclidean distance [1] is reported as 0.545, the Euclidean distance [2] is reported as 0.761 and the Euclidean distance [3] is reported as 0.862. The Euclidean distance [4] was 0.465, the Euclidean distance [5] was 0.611 and the Euclidean distance [6] was 0.795.
`CC(S)C(=O)NCC(=O)O` (stereo not given) [Tiopronin] showed an Euclidean distance [1] of 1.57, an Euclidean distance [2] of 0.822 and an Euclidean distance [3] of 1.09. The Euclidean distance [4] was 0.869, the Euclidean distance [5] was 2.07 and the Euclidean distance [6] was 1.32.
`CN(C)CC/C=C1/c2ccccc2COc2ccc(CC(=O)O)cc21` [Olopatadine HCl] gave an Euclidean distance [1] of 0.847, an Euclidean distance [2] of 0.745 and an Euclidean distance [3] of 0.865. The Euclidean distance [4] was 1.38, the Euclidean distance [5] was 0.686 and the Euclidean distance [6] was 0.734.
In the case of `CC(N)C12CC3CC(CC(C3)C1)C2` (stereo not given) [Rimantadine Hydrochloride], the Euclidean distance [1] is reported as 1.07, the Euclidean distance [2] is reported as 0.924 and the Euclidean distance [3] is reported as 0.781. For the same compound, the Euclidean distance [4] was 1.07, the Euclidean distance [5] was 0.658 and the Euclidean distance [6] was 1.17.
`CC[C@H]1OC(=O)[C@H](C)[C@@H](O[C@H]2C[C@@](C)(OC)[C@@H](O)[C@H](C)O2)[C@H](C)[C@@H](O[C@@H]2O[C@H](C)C[C@H](N(C)C)[C@H]2O)[C@](C)(O)C[C@@H](C)CN(C)[C@H](C)[C@@H](O)[C@]1(C)O` [Azithromycin] gave an Euclidean distance [1] of 0.885, an Euclidean distance [2] of 0.638 and an Euclidean distance [3] of 1.38. The Euclidean distance [4] was 1.53, the Euclidean distance [5] was 2.1 and the Euclidean distance [6] was 1.08.
For `CCN[C@H]1C[C@H](C)S(=O)(=O)c2sc(S(N)(=O)=O)cc21` [Dorzolamide HCl], the Euclidean distance [1] was 1.17, the Euclidean distance [2] was 0.786 and the Euclidean distance [3] was 1.03. It also gave an Euclidean distance [4] of 1.31, an Euclidean distance [5] of 1.06 and an Euclidean distance [6] of 1.09.
With `Oc1cc(O)cc(/C=C/c2ccc(O)c(O)c2)c1` [Piceatannol] the Euclidean distance [1] was 0.759, the Euclidean distance [2] was 1.05 and the Euclidean distance [3] was 0.992. It also gave an Euclidean distance [4] of 1.3, an Euclidean distance [5] of 2.04 and an Euclidean distance [6] of 0.83.
`CCCCCCc1ccc(O)cc1O` [Hexylresorcinol] was tested, and the Euclidean distance [1] was 1.35, the Euclidean distance [2] was 0.943 and the Euclidean distance [3] was 0.978. The Euclidean distance [4] was 0.936, the Euclidean distance [5] was 1.32 and the Euclidean distance [6] was 1.16.
For `CC(C)(O)CC(=O)NCCn1ccc2ncnc(Nc3ccc(Oc4cccc(C(F)(F)F)c4)c(Cl)c3)c21`, the Euclidean distance [1] was 1.98, the Euclidean distance [2] was 2.02 and the Euclidean distance [3] was 1.57. For the same compound, the Euclidean distance [4] was 1.52, the Euclidean distance [5] was 1 and the Euclidean distance [6] was 1.73.
Compound `Clc1ccccc1C(c1ccccc1)(c1ccccc1)n1ccnc1` [Clotrimazole] has an Euclidean distance [1] of 2.01, an Euclidean distance [2] of 1.31 and an Euclidean distance [3] of 1.38. It also gave an Euclidean distance [4] of 1.42, an Euclidean distance [5] of 1.76 and an Euclidean distance [6] of 1.64.
`CC(C)(C)NCC(O)c1ccc(O)c(CO)c1` (stereo not given) [Salbutamol Sulfate] showed an Euclidean distance [1] of 1.57, an Euclidean distance [2] of 0.928 and an Euclidean distance [3] of 1.27. The Euclidean distance [4] was 0.735, the Euclidean distance [5] was 1.31 and the Euclidean distance [6] was 1.78.
With `COC1=CC(=O)C[C@@H](C)[C@]12Oc1c(Cl)c(OC)cc(OC)c1C2=O` [Griseofulvin] the Euclidean distance [1] was 0.605, the Euclidean distance [2] was 0.678 and the Euclidean distance [3] was 0.803. It also gave an Euclidean distance [4] of 1.48, an Euclidean distance [5] of 0.745 and an Euclidean distance [6] of 0.81.
For `CCCNCC(O)COc1ccccc1C(=O)CCc1ccccc1` (stereo not given) [Propafenone HCl], the Euclidean distance [1] was 1.59, the Euclidean distance [2] was 1.51 and the Euclidean distance [3] was 1.37. The Euclidean distance [4] was 1.36, the Euclidean distance [5] was 0.85 and the Euclidean distance [6] was 1.26.
`O=C1CC[C@@H](C(=O)N2CSC[C@H]2C(=O)O)N1` [Pidotimod] was tested, and the Euclidean distance [1] was 1.14, the Euclidean distance [2] was 0.696 and the Euclidean distance [3] was 0.731. The Euclidean distance [4] was 0.833, the Euclidean distance [5] was 0.84 and the Euclidean distance [6] was 0.854.
For `O=P(O)(O)OC(Cn1cncn1)(Cn1cncn1)c1ccc(F)cc1F` [Fosfluconazole], the Euclidean distance [1] was 1.39, the Euclidean distance [2] was 0.635 and the Euclidean distance [3] was 1.39. The Euclidean distance [4] was 0.872, the Euclidean distance [5] was 0.852 and the Euclidean distance [6] was 1.23.
`CCNC(=O)Nc1ccc(-c2nc3c(c(N4CCOC[C@@H]4C)n2)CCN(C2COC2)C3)cc1` gave an Euclidean distance [1] of 3.58, an Euclidean distance [2] of 3.22 and an Euclidean distance [3] of 1.78. It also gave an Euclidean distance [4] of 4.11, an Euclidean distance [5] of 3.1 and an Euclidean distance [6] of 4.55.
For `COC(=O)C1=C(C)NC(C)=C(C(=O)OC(C)(C)CN(C)CCC(c2ccccc2)c2ccccc2)C1c1cccc([N+](=O)[O-])c1` (stereo not given) [Lercanidipine], the Euclidean distance [1] was 1.59, the Euclidean distance [2] was 2.38 and the Euclidean distance [3] was 1.1. For the same compound, the Euclidean distance [4] was 1.31, the Euclidean distance [5] was 1.5 and the Euclidean distance [6] was 2.02.
Compound `NCCS` [2-Aminoethanethiol] has an Euclidean distance [1] of 1.12, an Euclidean distance [2] of 0.781 and an Euclidean distance [3] of 1.46. The Euclidean distance [4] was 0.594, the Euclidean distance [5] was 0.508 and the Euclidean distance [6] was 1.1.
In the case of `COc1cc(Nc2ncc(F)c(Nc3ccc4c(n3)NC(=O)C(C)(C)O4)n2)cc(OC)c1OC`, the Euclidean distance [1] is reported as 1.65, the Euclidean distance [2] is reported as 3.73 and the Euclidean distance [3] is reported as 2.9. The Euclidean distance [4] was 3.35, the Euclidean distance [5] was 1.78 and the Euclidean distance [6] was 2.24.
In the case of `C[C@@H](N)c1ccc(C(=O)Nc2ccnc3[nH]ccc23)cc1`, the Euclidean distance [1] is reported as 1.87, the Euclidean distance [2] is reported as 3.06 and the Euclidean distance [3] is reported as 3.16. For the same compound, the Euclidean distance [4] was 3.73, the Euclidean distance [5] was 2.26 and the Euclidean distance [6] was 2.05.
For `CCc1cccc2c3c([nH]c12)C(CC)(CC(=O)O)OCC3` (stereo not given) [Etodolac], the Euclidean distance [1] was 0.711, the Euclidean distance [2] was 0.964 and the Euclidean distance [3] was 1.01. The Euclidean distance [4] was 1.18, the Euclidean distance [5] was 0.56 and the Euclidean distance [6] was 1.35.
`CSc1nc2cc(Cl)c(Oc3cccc(Cl)c3Cl)cc2[nH]1` [Triclabendazole] showed an Euclidean distance [1] of 1.55, an Euclidean distance [2] of 0.638 and an Euclidean distance [3] of 1.65. For the same compound, the Euclidean distance [4] was 1.07, the Euclidean distance [5] was 1.43 and the Euclidean distance [6] was 0.772.
In the case of `Cc1cc(C)nc(NS(=O)(=O)c2ccc(NC(=S)NC(=O)COc3ccc(Br)cc3Cl)cc2)n1`, the Euclidean distance [1] is reported as 0.465, the Euclidean distance [2] is reported as 0.727 and the Euclidean distance [3] is reported as 0.713. It also gave an Euclidean distance [4] of 0.857, an Euclidean distance [5] of 2.1 and an Euclidean distance [6] of 0.759.
`CO[C@@]1(NC(=O)Cc2cccs2)C(=O)N2C(C(=O)O)=C(COC(N)=O)CS[C@@H]21` [Cefoxitin sodium] was tested, and the Euclidean distance [1] was 1.26, the Euclidean distance [2] was 0.874 and the Euclidean distance [3] was 1.51. The Euclidean distance [4] was 1.02, the Euclidean distance [5] was 0.857 and the Euclidean distance [6] was 0.983.
